Some test systems named below: SR leukemia; RPMI-8226 leukemia; OVCAR-8 ovarian; OVCAR-5 ovarian; OVCAR-4 ovarian; SK-OV-3 ovarian; IGROV1 ovarian; OVCAR-3 ovarian; HS 578T breast; T-47D breast; BT-549 breast; MDA-MB-435 melanoma; SW-620 colon; MCF7 breast; HCT-116 colon; HCC-2998 colon; KM12 colon; NCI/ADR-RES ovarian.
Holding throughout (assay): NCI-60 one-dose screen, 48 h (100 = growth as untreated, 0 = no growth, -100 = all killed)
Holding throughout (details): 10 µM unless noted

Compounds without any hit were thinned out: in the full panel of roughly 83,000, 20% have a hit.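 How to read the values: 0–100, growth inhibition (40 = 60% inhibited); 0, no net growth; -100 to 0, cell death (-40 = 40% of starting cells died; -100 = all dead).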 Unmarked numbers belong to inactive results. Active and inactive are the calls of the source. How the source made its calls: active means growth percent below 10; inactive means the rest.

As for `Cc1ccc(S(=O)(=O)c2nc(-c3ccccc3)oc2SCC(N)=O)cc1`, the growth in the assay with SR leukemia is 94.6%; with RPMI-8226 leukemia it was 96.8%; in the assay on OVCAR-8 ovarian, 111%; in the assay with OVCAR-5 ovarian it was 86.9%; in the assay with OVCAR-4 ovarian, 99.6%; in the assay with SK-OV-3 ovarian, 98.3%. In addition, the growth in the assay on IGROV1 ovarian is 101%; in the assay on OVCAR-3 ovarian, 94.9%; in the assay on HS 578T breast, 101%; with T-47D breast, 76.3%; with BT-549 breast, 106%; in the assay on MDA-MB-435 melanoma, 105%. Also, the growth was 104% with SW-620 colon; 96% in the assay on MCF7 breast; 85.7% in the assay on HCT-116 colon; 105% in the assay on HCC-2998 colon; 97.9% with KM12 colon.
In the case of `O=C(Nc1ccc(Oc2cccc(Cl)c2)c(Cl)c1)c1cccnn1`, the growth in the assay with SR leukemia is 87%; in the assay with RPMI-8226 leukemia it was 71.1%; in the assay on OVCAR-8 ovarian it was 91.7%; with OVCAR-5 ovarian, 91.1%; in the assay with OVCAR-4 ovarian it was 68.6%; with SK-OV-3 ovarian, 102%. Also, the growth in the assay with IGROV1 ovarian is 91.4%; in the assay on OVCAR-3 ovarian, 85.6%; in the assay with HS 578T breast it was 106%; with T-47D breast, 72.4%; in the assay with BT-549 breast, 98.5%; with MDA-MB-435 melanoma it was 77.6%. Besides, the growth in the assay on SW-620 colon is 105%; in the assay with MCF7 breast, 91.7%; in the assay on HCT-116 colon, 66.7%; in the assay with HCC-2998 colon, 95.2%; in the assay with KM12 colon, 85.3%.
In the case of `Cc1cn(C)cn1`, the growth in the assay on SR leukemia was 99.4%; in the assay on RPMI-8226 leukemia, 102%; in the assay with OVCAR-8 ovarian it was 106%; in the assay on OVCAR-5 ovarian, 102%; with OVCAR-4 ovarian, 100%; in the assay on SK-OV-3 ovarian it was 120%. Moreover, the growth was 117% in the assay with IGROV1 ovarian; 108% with OVCAR-3 ovarian; 138% with HS 578T breast; 104% with T-47D breast; 101% in the assay on BT-549 breast; 98.4% in the assay with MDA-MB-435 melanoma. Moreover, the growth in the assay on SW-620 colon was 108%; in the assay with MCF7 breast, 94.9%; in the assay on HCT-116 colon, 105%; in the assay with HCC-2998 colon it was 108%; with KM12 colon, 105%.
Regarding `COC1C(O)CC(OC2CC(OC3CC(O[C@@H]4C(=O)c5c(cc6cc(OC7CC(OC8CC(O)C(O)C(C)O8)C(O)C(C)O7)c(C)c(O)c6c5O)CC4[C@H](OC)C(=O)O)OC(C)C3O)OC(C)C2O)OC1C` (some centres undefined), the growth in the assay with SR leukemia is 18%; in the assay with RPMI-8226 leukemia, 19%; with OVCAR-8 ovarian it was 15.6%; in the assay with OVCAR-5 ovarian, 29.3%; in the assay on OVCAR-4 ovarian, 44.8%; in the assay on IGROV1 ovarian it was 23.7%. Further, the growth in the assay on OVCAR-3 ovarian was 18%; in the assay on HS 578T breast, 23.5%; with NCI/ADR-RES ovarian it was 63%; in the assay on T-47D breast it was 25.5%; in the assay with BT-549 breast it was 21.4%; in the assay on MDA-MB-435 melanoma, 28.8%. The growth in the assay with SW-620 colon is 32%; in the assay on MCF7 breast, 10.1%; in the assay on HCT-116 colon, 15.4%; in the assay on HCC-2998 colon it was 38.6%; in the assay with KM12 colon, 22.9%.
Consider `CCOC(=O)CC[C@H](NC(=O)c1ccc(N(C)Cc2cnc3nc(N)nc(N)c3n2)c2ccccc12)C(=O)OCC`, for which the growth in the assay on SR leukemia is 31.8%; in the assay on RPMI-8226 leukemia, 23%; in the assay with OVCAR-8 ovarian it was 23.9%; in the assay with OVCAR-5 ovarian it was 55.6%; in the assay with OVCAR-4 ovarian, 91.1%; in the assay on IGROV1 ovarian it was 24.5%. The growth with OVCAR-3 ovarian is 45.4%; in the assay on HS 578T breast, 58%; with NCI/ADR-RES ovarian, 39.3%; with T-47D breast it was 53.9%; in the assay on BT-549 breast it was 51.1%; with MDA-MB-435 melanoma, 37.4%. For the same compound, the growth with SW-620 colon is 22%; in the assay with MCF7 breast, 18.4%; in the assay on HCT-116 colon, 20.4%; in the assay on HCC-2998 colon it was 35.6%; in the assay on KM12 colon, 23.8%.
For the compound `O=C(OCc1ccc2c(Cl)cc(Cl)c(O)c2n1)N1CCN(C(=O)c2cc3ccccc3[nH]2)CC1`, the growth in the assay on SR leukemia is 25.3%; in the assay with RPMI-8226 leukemia, 40.6%; in the assay with OVCAR-8 ovarian it was 23.8%; in the assay with OVCAR-5 ovarian, 41.3%; in the assay with OVCAR-4 ovarian, 19.6%; in the assay on SK-OV-3 ovarian, 31.2%. The growth with IGROV1 ovarian is 18.5%; in the assay with OVCAR-3 ovarian it was 30.6%; in the assay with HS 578T breast, 43.5%; in the assay with BT-549 breast, 50.6%; in the assay with MDA-MB-435 melanoma, 39.1%; in the assay on SW-620 colon, 25.8%. In addition, the growth with MCF7 breast was 25.3%; with HCT-116 colon it was 20.3%; in the assay on HCC-2998 colon it was 55%; in the assay with KM12 colon, 20.7%.
Take `CCCOC(=O)Nc1nc2ccc(SCC)cc2s1`: the growth with SR leukemia was 25.9%; in the assay on RPMI-8226 leukemia it was 85.1%; with OVCAR-8 ovarian it was 94.7%; in the assay on OVCAR-5 ovarian, 102%; in the assay with OVCAR-4 ovarian it was 94.2%; in the assay on SK-OV-3 ovarian it was 95.8%. In addition, the growth in the assay with IGROV1 ovarian was 89.5%; in the assay on OVCAR-3 ovarian, 76.9%; with HS 578T breast, 93.4%; with T-47D breast, 84.8%; in the assay with BT-549 breast it was 85.5%; in the assay with MDA-MB-435 melanoma, 3.85% (active). Moreover, the growth in the assay with SW-620 colon is 52.5%; in the assay with MCF7 breast, 43.7%; in the assay with HCT-116 colon it was 62.8%; in the assay with HCC-2998 colon it was 79.7%; in the assay with KM12 colon, 58.6%.
With `CC(=O)Nc1sc2c(c1-c1nc3ccccc3s1)CNC2`, the growth is 6% (active) in the assay with SR leukemia; 19.1% in the assay on RPMI-8226 leukemia; 23.4% in the assay on OVCAR-8 ovarian; 41.8% in the assay with OVCAR-5 ovarian; 15.9% in the assay with SK-OV-3 ovarian; 13.5% in the assay with IGROV1 ovarian. Also, the growth was 36.3% with OVCAR-3 ovarian; 51.3% with HS 578T breast; 23.2% with NCI/ADR-RES ovarian; 4.49% (active) with T-47D breast; 58.1% in the assay with BT-549 breast; 29.7% in the assay with MDA-MB-435 melanoma. Also, the growth was 18.8% with SW-620 colon; 5.45% (active) with MCF7 breast; 18.8% in the assay on HCT-116 colon; 33.6% in the assay with HCC-2998 colon; 22.8% with KM12 colon.
For `CCN(CC)CCOc1ccc2ccc(=O)oc2c1`, the growth is -3.51% (active) in the assay on SR leukemia; -4.27% (active) with RPMI-8226 leukemia; 98.8% with OVCAR-8 ovarian; 96% in the assay on OVCAR-5 ovarian; 101% in the assay on OVCAR-4 ovarian; 109% in the assay with IGROV1 ovarian. The growth is 115% in the assay on OVCAR-3 ovarian; 109% with HS 578T breast; 101% with NCI/ADR-RES ovarian; 97.5% in the assay with T-47D breast; 102% with BT-549 breast; 112% in the assay on MDA-MB-435 melanoma. The growth with SW-620 colon is 101%; in the assay on MCF7 breast, 97.6%; in the assay on HCT-116 colon, 100%; in the assay with HCC-2998 colon, 90.5%; in the assay with KM12 colon, 103%.
As for `CN(C)c1ccc(/C=C2\C=C(c3nc4ccccc4s3)OC2=O)cc1`, the growth is 96.7% in the assay with SR leukemia; 72% with RPMI-8226 leukemia; 100% in the assay on OVCAR-8 ovarian; 96.9% in the assay on OVCAR-5 ovarian; 86.8% in the assay with SK-OV-3 ovarian; 89.7% in the assay on IGROV1 ovarian. Moreover, the growth with OVCAR-3 ovarian is 102%; in the assay with HS 578T breast, 92.2%; in the assay with NCI/ADR-RES ovarian it was 98.8%; in the assay on T-47D breast it was 78%; in the assay on BT-549 breast, 110%; in the assay on MDA-MB-435 melanoma it was 100%. Further, the growth in the assay with SW-620 colon was 94.7%; with MCF7 breast it was 70.8%; in the assay with HCT-116 colon, 100%; in the assay with HCC-2998 colon it was 97.8%; with KM12 colon, 93.7%.

Source of the values: PubChem BioAssay (NCI).
